Data on 57 sequences can be found in the supplement of paper PMC11417369.

± gives the standard deviation of the averaged measurements. Whole data set: some 25,000 sequences, median “ln(normalized median fluorescence intensity)” near 8.9, cut for the highest 2% near 10. This is one part of a sample in which the highest values are shown more often than they occur.

For this assay, the system named is PfAP2-LT AP2 domain (GST-tagged). The assay is described as follows: gcPBM binding intensity (ln(normalized median fluorescence intensity)); higher = stronger DNA binding. The gist of the method: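 Plasmodium falciparum DNA-binding domains carrying a GST tag were expressed in E. coli and applied for 1 h, at about 25 μg on average, to an Agilent 4 × 180k array. The array held primer-extended double-stranded 36-bp intergenic genomic probes together with negative controls, and binding took place in 1× PBS with 1% milk, 0.2 mg/ml BSA, 0.5% salmon testes DNA and 0.03% Triton X-100. An Alexa488 anti-GST antibody detected bound protein, and the array was scanned at 488 nm. Binding intensity is taken as the highest Masliner-normalised natural-log median intensity across replicate spots of either probe orientation.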
As for “ATTTATATATTGCCCACACACATGTGATTATTTATA [CACACA_site1714]”, the “gcPBM binding intensity (ln)” value came out at 9.28 ± 0.46. As to “ATCAAGCACGGACACACACACACACCCAGACCCCCA [CACACA_site4360]”, the “gcPBM binding intensity (ln)” value came out at 10.19 ± 0.099. To “ATGTTATATTTTTTTATACACACTGGAATATATAAA [CACACA_site215]” belongs 8.64 ± 0.34; to “ACACATACATATACATACACATTGTTTTCATGCATC [XGTACX_negctrl_site126]”, 9.2 ± 0.39.

As to “GTAATATATACAAAATGTACAAAACAATAACATGAT [XGTACX_site8575]”, the “gcPBM binding intensity (ln)” value amounted to 9.2 ± 0.52. The figure for “ATATATATATATATATGTACGTACTCAGTTATGCCT [XGTACX_site453]” is 10.2 ± 0.29. The figure for “AAAGGATATGGACACACACACACATATATATATATA [CACACA_site8686]” is 10.5 ± 0.15; for “ATTCATATGAAACACACACACACACCCATAAAAAAA [CACACA_site3246]” it is 10.2 ± 0.2; for “AAAAAAAACAGACACACACACAAATACATACACAAA [CACACA_site705]” it is 9.72 ± 0.31. The figure for “TATACTCAGAAACACACACACACACCCAAAAAAAAA [CACACA_site4434]” is 10.1 ± 0.35.

Take “AATACATATAAAAGTACACACACACCCATATATATA [CACACA_site8220]”: the “gcPBM binding intensity (ln)” value is 9.97 ± 0.13. For the sequence “CGAGCAAGACGGGGTGCACACAAACTAATATGCCGA [CACACA_site7936]”, the “gcPBM binding intensity (ln)” value was 9.55 ± 0.5. The figure for “TCATAGTATGGACACACACACACACCCATATATATA [CACACA_site5033]” is 10 ± 0.25; for “ATAAAAAGGAAACACACACACACACCCATATATATA [CACACA_site904]” it is 10.41 ± 0.042; for “ACAAGAACAGAACGTACACACACATATATATATATA [CACACA_site9143]” it is 10.175 ± 0.0071. Turning to “TATAATAAATCAAATGCACACACACTAATAAAAAAA [CACACA_site7937]”, the “gcPBM binding intensity (ln)” value came out at 9.63 ± 0.35. Consider “GATGCACTTTAAAAATGTACTTATACCTTTAATTGT [XGTACX_site6395]”, for which the “gcPBM binding intensity (ln)” value stood at 8.76 ± 0.41. To “TAAAAAGAAATGTAAAGTACAAATTTGAATAACATG [XGTACX_site7981]” belongs 8.88 ± 0.52. The figure for “AACATATAAAAATGTGCACACACACCCATATATATA [CACACA_site1525]” is 9.79 ± 0.3; for TATGTTTTTACGTGTGTGCACTTTGTAGAGATAAGT it is 9.06 ± 0.38; for “TAAACACCCATATAAACACACATATAAACACCCATA [CACACA_site5382]” it is 9.4 ± 0.21.

As to “TATTTTTTTTTTTTTTTTTTTTTTATATATACATAT [CACACA_negctrl_site23]”, the “gcPBM binding intensity (ln)” value was 8.61 ± 0.52.

On to “AAAAAAAAAAAAAAAAAAAAACACCCAAAAAAATAT [XGTACX_negctrl_site210]”, for which the “gcPBM binding intensity (ln)” value was 8.86 ± 0.44. “GTTACACCAACAAACACACACACACCCACCCACAAA [CACACA_site2427]”: the “gcPBM binding intensity (ln)” value worked out at 10.3 ± 0.16. The figure for “ATATGCTATTTACTAGTGCAAAATATTTAAAATATG [GTGCAC_site9517]” is 8.61 ± 0.36. Regarding “AAAAAATTAGATTATGCACACACACTAATAAATAAT [CACACA_site8604]”, the “gcPBM binding intensity (ln)” value came out at 9.38 ± 0.32. As for “AAATTATAATATAATACACACATAAAAAAAAAATCA [CACACA_site3634]”, the “gcPBM binding intensity (ln)” value turned out to be 9 ± 0.44. To “AAAAAAAAAAGACACACACACACAAATACATACACA [CACACA_site6472]” belongs 10.2 ± 0.042; to “ATAATAAATGATAGCACACATATGTACATAAATACA [CACACA_site4634]”, 9.24 ± 0.31.

With TTTGAATACTGAATGGTGCAAATTGTTCTCCCCATG, the “gcPBM binding intensity (ln)” value came to 8.67 ± 0.57. Regarding “AATTATTTATTGAGAGTGCAACAAATTATTTCAAAT [GTGCAC_site9461]”, the “gcPBM binding intensity (ln)” value worked out at 8.44 ± 0.49. For “GAGCACCAAAATATATGTACATATGATAAATGTGAA [XGTACX_site1130]”, the “gcPBM binding intensity (ln)” value came out at 8.96 ± 0.51. To “ATATATATATATATATGTACATATTTTATAACTGTA [XGTACX_site5395]” belongs 9.72 ± 0.35; to “GTAAGAAACGGACACACACACATATATATATATATA [CACACA_site4593]”, 10.39 ± 0.05.

In the case of “AGGATACACGGACACACACACATATATATATATATA [CACACA_site4654]”, the “gcPBM binding intensity (ln)” value is 10.43 ± 0.078. Take “TATATATATAAATACACACACACACCGATATATATA [CACACA_site5408]”: the “gcPBM binding intensity (ln)” value was 9.97 ± 0.11. Consider “TAAAAAAAAACATGATGTACATAAAATTTTTTACTT [XGTACX_site7056]”, for which the “gcPBM binding intensity (ln)” value was found to be 8.59 ± 0.47. The figure for “ATAATTTGGAAACACACACACACACCCACATATATA [CACACA_site2286]” is 10.28 ± 0.064; for “TACACAAGGGGAAAAATATATATATATATATATATA [TGCATGCA_negctrl_site217]” it is 9.88 ± 0.028; for “TGCACCCACCAACACACACACAACTAAAAAATAATG [CACACA_site2566]” it is 9.71 ± 0.42. To “GTATATATATACCATTGTACTTTCGTAAAAATATTT [XGTACX_site4846]” belongs 8.8 ± 0.4. For “GAGCCCAAAAAATTAGGTACGTATAAAGAGGTATTT [XGTACX_site5348]”, the “gcPBM binding intensity (ln)” value is 8.8 ± 0.54.

With “TTTATTCTTGAGTATTGTACATATGTGTTTGTATAT [XGTACX_site5706]”, the “gcPBM binding intensity (ln)” value was found to be 8.93 ± 0.45.

With “TGCAGTCTGGAGAAACGTACATAGTATCTGGTAGCT [XGTACX_site4937]”, the “gcPBM binding intensity (ln)” value came out at 8.94 ± 0.57. “TATAAACACCCATATAAACACACATATAAACCAACA [CACACA_site8790]”: the “gcPBM binding intensity (ln)” value worked out at 9.31 ± 0.28.

Consider “TACATAAAATATATCACACATATAATATATATATAT [CACACA_site5834]”, for which the “gcPBM binding intensity (ln)” value was 8.86 ± 0.35. The figure for “TACACATACAGACATACACACATACCCATATACTCA [CACACA_site5037]” is 9.6 ± 0.41; for “CATAATAGTTATAAAATACACACCAGGCATGATAAA [CACACA_site329]” it is 9 ± 0.4; for “AAAAAAAAAAAAAACACACACATACAGACAAAAATG [CACACA_site83]” it is 9.7 ± 0.45. With “AAAGGTATATATGTGTGTACATATATATATATATAT [XGTACX_site5629]”, the “gcPBM binding intensity (ln)” value turned out to be 9.955 ± 0.0071. To “TATATATATAGACACACACACATATAAATAAATAAA [CACACA_site444]” belongs 9.56 ± 0.34. For “AATTAAAAAAAATACACACACACATACCCATATATA [CACACA_site5767]”, the “gcPBM binding intensity (ln)” value was determined as 9.85 ± 0.28. The figure for “TACACAAGCGGACACACACACATATATATATATATA [CACACA_site4832]” is 10.415 ± 0.0071; for “GTAGACTGAAACCACACACACATATATATATATATT [CACACA_site605]” it is 9.8 ± 0.13; for “ATAATATGAAAACACACACACACACTAGAAAAAAAA [CACACA_site5153]” it is 10.2 ± 0.27. As for “ATATTAAACAAACACACACACATATATATATATATA [CACACA_site3383]”, the “gcPBM binding intensity (ln)” value is 10.2 ± 0.35. With “TTTTGTTGATTTATATCTGTAGGGTTTAATATAACA [XGTACX_negctrl_site174]”, the “gcPBM binding intensity (ln)” value came out at 8.51 ± 0.33.
